Experimental findings from PubChem BioAssay AID2102 (Southern Research Specialized Biocontainment Screening …, 2009) are described below.

Hit rate of the full screen: of about 1,100 compounds, about 210 (19%) were called active. No rule for the calls is given here. The list is a sample of the results. Entries with a potency or affinity are not part of this list.

The nature of this assay: host cell cytotoxicity, dose response, cytotoxicity control for SV40 T antigen inhibitor project, selected hits (AID 2102).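 Also: cells exposed to compounds for 72 hours.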 The following applies: Host cell viability cytotoxicity counter-screen; series mostly up to 50 µM. A general note: The purpose of a counterscreen is to sort out artefacts and off-target activity.
In the case of `COc1cc(SC)ccc1C(=O)N1CCN(Cc2ccccc2)CC1`, the outcome was inactive.

As for `COc1cc(SC)ccc1C(=O)N1CCN(c2ccc(O)cc2)CC1`, the outcome was inactive.

Turning to `Cc1ccc(C)c(S(=O)(=O)Nc2ccc(O)cc2)c1`, the outcome was inactive.

With `Oc1ccc2c(c1)oc1cc(O)ccc12`, the result was inactive.

With `O=c1oc2cc(O)ccc2c2ccccc12`, the call was inactive.

Regarding `OC1CCN(C(=S)Nc2ccc(Nc3ccccc3)cc2)CC1`, the result was inactive.

For the compound `OCCNc1nc(Nc2ccc(O)cc2)nc2ccccc12`, the compound was classed as inactive.

Consider `CN1CCN(c2nc(Nc3ccc(O)cc3)nc3ccccc23)CC1`, for which the call was inactive.

In the case of `Cc1ccc2oc(=O)c(/C=C(\O)C(C)(C)C)nc2c1`, the outcome was inactive.

Take `COc1ccc(NC2CCCN(C(=O)c3ccc(OC)o3)C2)cc1` (centres undefined): the compound was classed as inactive.

`COc1ccc(CNC(=S)N/N=C/c2ccc(O)c(OC)c2)cc1`: the call was inactive.

With `COc1cc2c(cc1NC(=S)Nc1ccccc1C)oc1ccccc12`, the compound was called inactive.

For `COc1ccc(N2CCN(C(=O)NC3CC(=O)N(c4ccc(OC)cc4)C3)CC2)cc1` (centres undefined), the compound was called inactive.

For `CNC(=S)N1CCN(c2ccc(OC)cc2)CC1`, the result was inactive.

On to `COc1cc(/C=N/NC(=O)CC#N)cc(Br)c1O`, for which the result was inactive.

With `COc1ccc(N2C(=O)CC(Sc3n[nH]c(-c4cccc(C)c4)n3)C2=O)cc1` (centres undefined), the call was inactive.

On to `CC1=C(C#N)c2nc(N)c(C#N)c(C)c2/C1=C\c1ccc(-c2ccccc2C(=O)O)o1`, for which the compound was called inactive.

Turning to `COc1cc(/C=C2\N=C3CCCCCN3C2=O)ccc1O`, the call was inactive.

As to `O=c1/c(=C\c2cc([N+](=O)[O-])cc([N+](=O)[O-])c2O)sc2nc3ccccc3n12`, the call was inactive.

Take `O=C1C=C(Nc2ccc(O)cc2)CC(c2ccco2)C1` (centres undefined): the compound was called inactive.

With `O=C(O)/C=C/c1ccc(O)cc1`, the compound was classed as inactive.

Take `COc1cc(-c2nc(=S)[nH][nH]2)cc(OC)c1OC`: the result was inactive.

As to `C=CCn1c(CNc2ccccc2)nnc1SCC(=O)N/N=C/c1ccc(O)cc1O`, the compound was called inactive.

Consider `O=C(N/N=C/c1ccc(O)cc1)c1csc2ccccc12`, for which the result was inactive.

Turning to `CCCn1c(=O)c2ccccc2n2c(=S)[nH]nc12`, the compound was classed as inactive.

On to `CNC(=S)Nc1ccc(Nc2ccccc2)cc1`, for which the compound was called inactive.

Regarding `NC(=O)Nc1ccc(Nc2ccccc2)cc1`, the result was inactive.

As to `O=[N+]([O-])c1cccc(S(=O)(=O)N/N=C/c2ccc(O)cc2)c1`, the outcome was inactive.

For the compound `O=C(CN1C(=O)/C(=C/c2ccco2)SC1=S)Nc1ccc(C(=O)O)c(O)c1`, the compound was called inactive.

As for `COc1cc2c(cc1OC)C[N+](C)(C)CC2`, the compound was called inactive.

For the compound `COc1cc(/C=N/Nc2nncn2/N=C/c2ccc(O)c(OC)c2)ccc1O`, the result was inactive.

With `N#CC1=C(N)NC(=S)C(C(N)=O)C1c1ccccc1F` (centres undefined), the call was inactive.

With `CCNC(=S)Nc1cc(OCC)c(N2CCOCC2)cc1OCC`, the outcome was inactive.

As for `CCOc1cc(N2CCOCC2)c(OCC)cc1NC(C)C(=O)N1CCC(C)CC1` (centres undefined), the outcome was inactive.
